Source: PubChem BioAssay AID720517 (National Center for Advancing Translational Sciences (NCATS), 2013)
Inconclusive results are not listed. Calls of active or inactive are those of the source. The call rests on the fitted dose curve; in most records, active means well fitted activation curve with a large enough effect; inconclusive means small, poorly fitted or top-dose-only effect; inactive means flat fitted curve, though single readings scatter.

assay: qHTS for Inhibitors of Cell Surface uPA Generation: FP59 Counterscreen for Cherry-picked Compounds; conditions: FP59 anthrax toxin cytotoxicity counterscreen, cells; series mostly up to 115 µM; activity (protection from FP59): at the top concentration; on activity (protection from FP59): 0% is about no effect
Potency means the concentration at half of the fitted maximal effect.

**Q.** With `Cc1ccc(C(=O)COc2cc(O)c3c(=O)cc(-c4ccccc4)oc3c2)cc1` as the molecule, how does the “activity (protection from FP59)” value read?
**A.** -1.17% (inactive)

**Q.** Which “activity (protection from FP59)” value does the source give for `COc1ccc2nc(C)cc(Nc3ccccc3O)c2c1` here?
**A.** -1.53% (inactive)

**Q.** Which “activity (protection from FP59)” value does the source give for `Cc1nc2ccc(Br)cn2c1C(=O)N/N=C\c1ccccc1Cl` here?
**A.** -1.29% (inactive)

**Q.** With `CC1CC(C)(C)Nc2ccc(N=O)cc21` (centres undefined) as the molecule, how does the “activity (protection from FP59)” value read?
**A.** -1.58% (inactive)

**Q.** Which “activity (protection from FP59)” value does the source give for `Cc1cc(C)cc(NC(=O)Cc2ccc(NC3=NC4CS(=O)(=O)CC4S3)cc2)c1` (centres undefined) here?
**A.** -1.22% (inactive)

**Q.** With `O=C(NCC1CCCO1)c1c(O)c2cccc3c2n(c1=O)CCC3` (centres undefined) as the molecule, how does the “activity (protection from FP59)” value read?
**A.** -0.908% (inactive)

**Q.** For `NC(=O)c1cc2ccncc2c2ccccc12`, which “activity (protection from FP59)” value is on record?
**A.** 0.728% (inactive)

**Q.** Which “activity (protection from FP59)” value does the source give for `CCCOc1ccc(S(=O)(=O)NNC(=O)c2cc3ccccc3o2)cc1` here?
**A.** -0.614% (inactive)

**Q.** Which “activity (protection from FP59)” value does the source give for `Cc1nc(SCC(=O)NCCN2C(=O)CSC2=O)nc(C)c1C` here?
**A.** -1.33% (inactive)

**Q.** For `CCc1ccc(NC(=O)Cn2cnc([N+](=O)[O-])c2)cc1`, which “activity (protection from FP59)” value is on record?
**A.** -0.991% (inactive)

**Q.** With `CNS(=O)(=O)c1cc(-c2nnc(Nc3ccc(CC(N)=O)cc3)c3ccccc23)ccc1C` as the molecule, how does the “activity (protection from FP59)” value read?
**A.** -0.159% (inactive)

**Q.** Which “activity (protection from FP59)” value does the source give for `Cc1ccc(S(=O)(=O)N2CCOCC2)cc1C(=O)OC1CCOC1=O` (centres undefined) here?
**A.** -1.41% (inactive)

**Q.** For `CC(C)C1Oc2ccccc2N(CC(=O)NC2CCCCC2)C1=O` (centres undefined), which Potency is on record?
**A.** 58.5 µM (active)

**Q.** For `Cc1cnc(CNC(=O)CC2C(=O)NCCN2Cc2ccccc2C(F)(F)F)cn1` (centres undefined), which “activity (protection from FP59)” value is on record?
**A.** -1.1% (inactive)

**Q.** Which “activity (protection from FP59)” value does the source give for `N#C/C(N=Nc1ccccc1O)=N\Nc1ccccc1O` here?
**A.** 11.3% (inactive)

**Q.** Which “activity (protection from FP59)” value does the source give for `Cn1c(CN2CCCC2)nc2cc(NC(=O)COc3ccccc3)ccc21` here?
**A.** -1.43% (inactive)

**Q.** For `[N-]=[N+]=NC1C[C@H](n2ccc(=O)[nH]c2=O)O[C@@H]1CO` (some centres undefined), which “activity (protection from FP59)” value is on record?
**A.** -1.11% (inactive)

**Q.** Which “activity (protection from FP59)” value does the source give for `C=CCn1c(C)cc(C(=O)COC(=O)/C=C/c2cccc(OC)c2)c1C` here?
**A.** -0.999% (inactive)

**Q.** Which “activity (protection from FP59)” value does the source give for `CSc1ccccc1OCc1cc(C(=O)NCCCn2nc(C)cc2C)no1` here?
**A.** -1.14% (inactive)
